# Test results reported in PubChem BioAssay AID2556 (The Scripps Research Institute Molecular Screening Center, 2010).
# Values without a mark were called inactive. Activity calls are given as the source filed them. No rule for the calls is given here.
# Experiment: xanthine oxidase inhibitors, late-stage follow-up, counter-screen for NOX1 inhibitor project, biochemical (AID 2556)
# Conditions: xanthine oxidase superoxide assay
row,Structure (SMILES),IC50
1,COc1cc(-c2nc(-c3ccccc3)c(-c3ccccc3)[nH]2)ccc1O,11.2 µM
2,c1ccc2c(c1)Nc1nc3ccccc3nc1N2,3.5 µM (active)
3,Cc1cc(Cl)ccc1NC(=S)NNC(=S)Nc1ccc(F)cc1,11 µM
4,CN(C)c1ccc(NC(=O)Nc2ccc(OCc3ccccc3)cc2)cc1,2 µM (active)
5,O=C(Oc1ccccc1N1CCCCC1)c1sc2ccccc2c1Cl,11.1 µM
6,FC(F)(F)c1ccc2c(c1)Nc1ccccc1S2,20.7 µM
